# Compound activity as filed in PubChem BioAssay.
# Shown are actives, neighbours in structure and some others; about 28% of the full set was active somewhere.
# DAT uptake mod = human DAT dopamine uptake with cocaine, either direction; LLC-PK1 hDAT cells, [14C]-dopamine uptake with cocaine IC80; actives deviate in either direction; B-score at 10 µM; actives 1.3% (n = 110,000);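 active = Z score or B-score, a plate-position-corrected score, falls beyond the plate's 99.7% confidence bounds, in either direction; inactive = both scores lie inside the 99.7% bounds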;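 also: scored against the spread of the other compound wells on the same plate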
# CYP2C9 inhib = inhibitors of human CYP2C9; inhibition, % at 5 µM; P11712; AID 777; actives 20% (n = 96,000); CYP2C9 Supersomes, luciferin-H conversion, luminescence;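 active = blocking of liver enzyme CYP2C9 beyond about 50% at 5 µM, limit read from the data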
# Target sequence (P11712 whole entry, looked up): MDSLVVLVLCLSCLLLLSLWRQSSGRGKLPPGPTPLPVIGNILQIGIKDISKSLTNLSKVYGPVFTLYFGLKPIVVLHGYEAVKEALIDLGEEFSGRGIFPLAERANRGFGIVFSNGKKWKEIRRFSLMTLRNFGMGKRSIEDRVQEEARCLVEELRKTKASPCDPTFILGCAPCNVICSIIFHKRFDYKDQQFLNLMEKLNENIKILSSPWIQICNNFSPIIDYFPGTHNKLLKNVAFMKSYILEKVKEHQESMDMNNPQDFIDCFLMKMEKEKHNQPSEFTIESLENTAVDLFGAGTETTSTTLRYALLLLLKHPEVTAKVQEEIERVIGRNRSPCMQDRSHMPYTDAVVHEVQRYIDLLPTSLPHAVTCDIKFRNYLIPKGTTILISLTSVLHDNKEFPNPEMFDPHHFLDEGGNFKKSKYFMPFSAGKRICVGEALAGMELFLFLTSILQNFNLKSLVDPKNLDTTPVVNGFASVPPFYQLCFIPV
# CYP2C19 activ = cytochrome P450 2C19 (human) activation. P33261. recombinant CYP2C19, luciferin-H EGE luminescence; active compounds read high; 0 = fully inhibited enzyme, 1 = untreated enzyme. activation factor at 5 µM. 96,000 tested, under 10 active. AID 1025;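 active = activation factor of at least 2 at 5 µM in the primary screen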;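 also: 0 = wells with 2.5 mM tranylcypromine and 1 = vehicle-only wells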
# CYP2C9 act = CYP2C9 (human) activation; P11712; activation factor at 5 µM; actives 1.4% (n = 96,000); recombinant CYP2C9, luciferin-H conversion, luminescence; active compounds read high; factor 1 = untreated enzyme, 0 = blocked;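 active = activation factor of 2 or more for CYP2C9 at a 5 µM dose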;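 also: 0 = sulfaphenazole-blocked wells and 1 = vehicle-only wells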
# CYP2C19 inhib = inhibitors of human CYP2C19. P33261. CYP2C19 Supersomes, luciferin-H EGE luminescence, 30 min. inhibition, % at 5 µM. actives 21% (n = 96,000). AID 778;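 active = CYP2C19 inhibition above a set limit at 5 µM in the primary screen, cut at about 50% in these data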;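 also: plate controls were negative control wells for no effect and 2.5 mM tranylcypromine positive control for full effect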
# D1 allo mod = allosteric modulators of human D1 dopamine receptor; P21728; HEK293 D1, CRE-luciferase, dopamine EC30 potentiation; actives deviate in either direction; B-score at 10 µM; actives 5.9% (n = 58,000);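 active = luminescence count or its row- and column-corrected plate score outside the 99.7% band of the plate's sample wells, on either side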
# Starred values were filed as active, the others as inactive; . = no result given.
SMILES,DAT uptake mod,CYP2C9 inhib,CYP2C19 activ,CYP2C9 act,CYP2C19 inhib,D1 allo mod
CCCCC(c1nnnn1Cc1ccco1)N1CCN(c2nc3ccccc3s2)CC1 (configuration not stated),0.47,91*,0.1,0.1,95*,-2.2
Nn1c(SC/C=C/c2ccccc2)nnc1-c1ccccn1,0.34,27,0.4,0.7,61*,-0.11
OC12CCCCC1C(c1ccc3c(c1)OCO3)N(Cc1ccc(F)cc1)CC2 (configuration not stated),0.64,45,0.3,0.5,72*,1.7
Cc1cc(C)n2nc(SCC(=O)N/N=C/c3ccc(F)cc3)nc2n1,0.72,-3,0.8,1,25,.
CCOc1ccccc1CN1CCN(S(C)(=O)=O)CC1,-0.84,-10,0.7,1.1,32,0.016
CC(=O)n1cc([C@H]2C=C(C(=O)N3CCN(Cc4ccccc4)CC3)O[C@@H](OCCCCO)C2)c2ccccc21,2.9*,.,.,.,.,.
COc1ccc(N2CCN(CCCNC(=O)CN3CCN(Cc4ccccc4C)C3=O)CC2)cc1,-2.5,36,0.9,0.6,7,-0.91
CCO[C@H]1OC(C(=O)N2CCN(Cc3ccc4c(c3)OCO4)CC2)=C[C@@H](C(C)(C)C)[C@@H]1CCCO,0.3,.,.,.,.,.
CCOc1ccc(OCCSc2nnnn2C2CCCCC2)cc1,.,88*,0.4,0.1,57*,-0.064
COc1ccccc1N1CCN(CCOc2c(OC)cccc2OC)CC1,-0.23,-118,0.9,2.2*,15,.
COc1ccc(CNC(=O)CS(=O)Cc2nc(-c3ccccc3C)oc2C)cc1 (configuration not stated),1.4,75*,0.1,0.2,91*,-1.3
C/C(N)=C(/C#N)C(=O)COC(=O)c1cc(S(=O)(=O)N2CCCCC2)ccc1C,.,20,0.5,0.8,51*,-0.85
O=C(NCCCn1ccnc1)c1ccc(Cl)c(S(=O)(=O)N2CCOCC2)c1,1.3,97*,0.6,0,36,-1.2
Cc1ccc(/C=C(\C#N)C(=O)Nc2c(C)cccc2C)s1,-0.85,64*,0.9,0.4,13,.
Cc1ccc(-c2ccc(=O)n(CCC(=O)NCc3ccccn3)n2)cc1,-0.43,10,0.9,0.9,9,0.81
CC(=O)c1cc(F)c(N2CCN(C(=O)COc3ccccc3F)CC2)cc1C,-1.2,.,.,.,.,.
O=C(c1cccc(F)c1F)N1CCCC1,0.0092,.,.,.,.,.
c1cnc(N2CC[N+]3(CCCC3)CC2)nc1,0.83,9,1,0.9,2,-1.2
Cc1cc(C)c2cc(C#N)c(SCC(=O)NCc3ccco3)nc2c1,0.42,71*,0.7,0.3,29,.
O=S(=O)(C/C(=C/CO)S(=O)(=O)c1ccccc1)c1ccccc1,-2.5,20,0.6,0.8,36,-1.9
Cn1c(=O)n(CCc2ccccc2)c(=O)c2c1nc1n2CCN1c1ccccc1,.,.,.,.,.,0.38
Cc1ccc(C(=O)/C=C/c2ccc(Br)cc2)o1,-0.0043,8,0.9,0.9,13,.
COC(=O)CN(c1ccc2c(c1)OCO2)S(C)(=O)=O,-0.38,12,0.5,0.9,46,-0.66
C=CCSC1=C(C#N)C(c2ccc(OCC)cc2)CC(=O)N1 (configuration not stated),1.5,65*,0.2,0.4,82*,1.3
CCOC(=O)c1c(NC(=O)Cn2nc(C(F)F)cc2C(F)F)sc(C)c1C,-0.36,65*,0.7,0.4,28,.
COCCNC(=O)c1ccc2c(=O)n(Cc3ccco3)c(SCC(=O)NC3CCCC3)nc2c1,-0.13,81*,0.5,0.2,52*,.
CCOc1ccc(S(=O)(=O)N2CCN(c3ccccc3OC)CC2)c2cccnc12,-0.021,58*,0.5,0.4,49,.
